Screening results deposited in PubChem BioAssay by National Center for Advancing Translational Sciences (NCATS).
Shown are actives, neighbours in structure and some others; about 8.8% of the full set was active somewhere.
KB-3-1 tox: qHTS assay for MDR1-selective chemotherapeutics: Primary screen using the parental adenocarcinoma cell KB-3-1 | KB-3-1 viability, CellTiter-Glo ATP luminescence, 72 h | Potency, µM (highest dose often 46.1 µM), hits mostly cytotoxic | 1.4% of 400,000 active; note: potency is the fitted concentration of half-maximal effect; nearly all actives have a fitted effect of over 60% in size
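Viability of parental KB-3-1 cells, measured by CellTiter-Glo luminescence, followed a 72 h incubation at 37 °C with pinned compounds in phenol-red-free DMEM containing 10% FBS.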
KB-V1 cytotox: qHTS assay for MDR1-selective chemotherapeutics: Primary screen using the drug-selected MDR subline cells KB-V1; KB-V1 MDR cells viability, CellTiter-Glo, 72 h; Potency, µM (highest dose often 46.1 µM), actives largely listed as cytotoxic; 3.4% of 400,000 active; AID 1347076, 2019; note: potency is the fitted concentration of half-maximal effect; nearly all actives have a fitted effect of over 60% in size
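In this primary screen, KB-V1 cells overexpressing P-gp are incubated with library compounds (lowest to highest concentration) for 72 h at 37 degrees C before a luminescent ATP viability read.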
HT1080 IDH1KD tx: qHTS for induction of synthetic lethality in tumor cells producing 2HG: qHTS for the HT-1080-IDH1KD cell line; Potency, µM (top dose mostly 46.1 µM), inactives show at the highest dose activity, negative = toxicity, usual class: cytotoxic; HT-1080 IDH1 knockdown viability, ATP luminescence, 48 h; 2% of 360,000 active;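 note: potency is the fitted concentration of half-maximal effect; 0% = DMSO wells and -100% = cell-free medium wells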
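% activity derives from luminescence (CellTiter-Glo), normalised to DMSO and no-cell wells. HT-1080-IDH1KD cells, 750/well, had 48 h compound exposure at 37 °C.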
IL-1B inflam inh: qHTS for Inhibitors of Inflammasome Signaling: IL-1-beta AlphaLISA Primary Screen; THP-1 LPS/ATP IL-1B secretion, AlphaLISA, 16 h; stronger effect = lower value; activity change, % at 57.5 µM; 4.7% of 360,000 active; in the data active = activity change below about -50%; inconclusive = mostly about -30% to -49%
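Secreted IL-1B measured by AlphaLISA bead assay after 16 h compound exposure of THP-1 cells; compounds (final up to 57.5 uM) added 1 h before LPS (250 ng/mL) and ATP (1.25 mM) stimulation; lower signal means less secretion.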
HT1080NT lethal: qHTS for induction of synthetic lethality in tumor cells producing 2HG: qHTS for the HT-1080-NT fibrosarcoma cell line; Potency, µM (highest dose often 46.1 µM), for the others: at the highest dose activity, negative = less viability, actives largely listed as cytotoxic; HT-1080-NT fibrosarcoma viability, CellTiter-Glo ATP luminescence, 48 h; 1.6% of 360,000 active;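 note: NT is the 2HG producing partner of a matched IDH1 knockdown line; potency is the fitted concentration of half-maximal effect; 0% = DMSO-treated cells and -100% = media-only wells without cells; nearly all actives have a fitted effect of over 55% in size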
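750 cells/well, RPMI + 5% FBS; 2 h settle, compound pin-transfer, 48 h at 37 degrees C. CellTiter-Glo 10 min RT, luminescence. Normalized to DMSO and media-only wells.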
Starred values were filed as active, the others as inactive; i = inactive; ? = inconclusive; . = no result given. Unless noted, calls come from the whole dose curve; as a rule, active = well fitted curve in the direction sought with a large enough effect; inconclusive = small, poorly fitted or top-dose-only effect, or another doubt; inactive = no such curve, though single readings can be large; an effect the other way counts as inactive or inconclusive. Unless noted, % is set by controls: 0 for no effect and ±100 for the full control effect.

SMILES | KB-3-1 tox | KB-V1 cytotox | HT1080 IDH1KD tx | IL-1B inflam inh | HT1080NT lethal
O=C1CC(c2ccccc2)=C(c2ccccc2)C1c1ccccc1 (stereo not drawn) | ? | 10.3µM* | 3.7% | -7.5 | -3.8%
O=C1NC[C@H](CCCCN2C[C@H](Cc3ccc(O)cc3)N(CCc3ccccc3)C(=O)C2=O)N(CCC2CCCCC2)C1=O | i | i | 10.4% | -9.1 | 15.8%
O=C(/C(=C/O)N=Nc1ccccc1)c1ccco1 | i | i | -23.2% | -16.2 | -2.6%
CC1CCN(c2nc3c(c(=O)[nH]c(=O)n3C)n2CC(C)CSc2nnnn2-c2ccccc2)CC1 (stereo not drawn) | i | 3.66µM* | 8.6% | ? | -3.2%
O=C(/C=C/c1cc(Br)ccc1O)c1ccco1 | ? | 16.4µM* | 9.2µM* | -71.4* | 9.2µM*
O=C1OC(c2ccccc2)c2ccccc21 (stereo not drawn) | i | i | 18.5% | -14.5 | -1.0%
COc1cc(/C=N\NC(=O)c2ccccc2F)ccc1Oc1ccc([N+](=O)[O-])cn1 | ? | 7.31µM* | 7.31µM* | -11.8 | 20.6µM*
CCOC(=O)C1CCCN(C(=O)C2CCN(S(=O)(=O)c3c(C)noc3/C=C/c3ccc(C)cc3)CC2)C1 (stereo not drawn) | i | i | . | . | .
COc1ccc(/C=C2\CCc3ccccc3C2=O)cc1OC | i | 16.4µM* | -0.1% | 9.6 | 2.0%
O=C(NC1CCN(Cc2ccccc2)CC1)c1ccc2c(c1)[nH]c(=O)n2Cc1ccc(F)cc1 | ? | i | -13.2% | -76.9* | 14.6µM*
Cc1cc([N+](=O)[O-])ccc1NC(=O)Nc1ccc(F)cc1F | ? | 14.6µM* | 13.9% | -82.0* | 15.5%
COc1ccc(CNS(=O)(=O)c2ccc3c(c2)CC(C)N3C(=O)C2CC2)cc1 (stereo not drawn) | ? | ? | ? | -64.9* | ?
Cc1ccccc1C(=O)N1CCN=C1SCc1ccc([N+](=O)[O-])cc1 | i | ? | -17.1% | -77.3* | 0.6%
COc1ccc(Nc2nc(-c3ccccc3F)nc3ccccc23)cc1OC | i | i | -7.8% | -60.8* | -9.5%
Cc1nc(SCC(=O)c2cc(C)n(C3CC3)c2C)c2ccccc2n1 | i | ? | 2.1% | 7.8 | 5.1%
CCc1nc2cc([N+](=O)[O-])c([N+](=O)[O-])cc2[nH]1 | i | i | 2.6% | 22.2 | -0.8%
CC(C)(C)c1ccccc1OCCOCCN1CCCCCC1 | i | ? | ? | -61.6* | -14.2%
COc1ccc(-c2nc3c(c(=O)n(C)c(=O)n3C)n2CC2CC(c3ccccc3)=NO2)cc1OC (stereo not drawn) | i | 5.8µM* | -2.6% | -6.0 | -6.0%
COC(=O)[C@]12CCCCC=C1N(Cc1cccc3ccccc13)C(=O)[C@H](CC(=O)NCCC(C)C)C2 | ? | 18.4µM* | ? | -16.0 | ?
Cc1ccc(C(=O)OCN2C(=O)c3ccccc3C2=O)o1 | i | i | -5.7% | -11.1 | 2.9%
O=C1OCCN1C(=O)[C@H]1[C@H](c2ccc([N+](=O)[O-])cc2)C(c2ccc(F)cc2)=NN1c1ccccc1 | i | i | -28.5% | -51.0* | -13.7%
O=C(NCc1ccccc1)c1cccc(COc2cc(Cl)ccc2Cl)c1 | i | 20.6µM* | -21.0% | -8.9 | -7.8%
O=C(CNC(=O)c1ccc(S(=O)(=O)N2CCCC2)cc1)N/N=C/c1ccco1 | i | i | -4.2% | 4.0 | 11.3%
CC1(CCc2ccccc2)NC(=O)N(CC(=O)Nc2ccc(S(N)(=O)=O)cc2)C1=O (stereo not drawn) | i | i | 1.8% | -14.1 | -1.5%
COc1ccc(C2=NOC(COc3ccc4c(C)cc(=O)oc4c3)C2)c(OC)c1 (stereo not drawn) | 5.8µM* | 14.6µM* | 5.8µM* | 0.3 | ?
SMILES | KB-3-1 tox | KB-V1 cytotox | HT1080 IDH1KD tx | IL-1B inflam inh | HT1080NT lethal
FC(F)(F)c1nnc2sc(-c3ccccn3)nn12 | i | i | 15.3% | 29.6 | 20.3%
Cc1nc(N2CCN(Cc3ccc4c(c3)OCO4)CC2)c2cc(-c3ccccc3)sc2n1 | ? | i | -1.9% | -62.4* | -0.3%
O=C(O)c1cccc(Nc2nc(-c3ccc([N+](=O)[O-])cc3)nc3ccccc23)c1 | i | i | 0.9% | 33.7 | -0.1%
FC(F)(F)c1nc2ccccc2c2nc3ccccc3n12 | i | i | -12.7% | 30.8 | -13.8%
O=C(Nc1cccnc1)Nc1ccccc1Cl | i | ? | -1.6% | 10.1 | 11.2%
COc1ccc(CCNC(=O)c2cccc(-n3cnnn3)c2)cc1 | i | i | -0.7% | 3.6 | 5.2%
CC1COC(Cn2c3ccccc3c3ccccc32)O1 (stereo not drawn) | i | i | ? | 3.2 | ?
COc1cccc(Nc2nc(-c3ccccc3)nc3ccccc23)c1 | i | i | ? | -73.0* | ?
Cc1ccc(C)c(SC2=NS(=O)(=O)c3ccccc32)c1 | i | i | . | . | .
Cc1cccn2c(=O)c3cc(C(=O)NCC4CCCO4)c(=N)n(CCN4CCOCC4)c3nc12 (stereo not drawn) | i | i | -7.2% | -50.6* | 1.4%
O=C(Nc1sc2c(c1C(=O)NCc1cccnc1)CCCC2)c1ccco1 | i | 23.1µM* | -12.3% | -68.0* | -23.0%
Cc1ccc(N(Cc2ccc([N+](=O)[O-])cc2)C(=O)c2ccco2)cc1C | i | 10.3µM* | -8.3% | -16.4 | -1.7%
COc1ccc(Cl)cc1NC(=O)c1cc2nc(-c3ccc4c(c3)OCO4)cc(C(F)(F)F)n2n1 | i | i | . | . | .
O=C1C=C(c2ccc(-c3ccccc3)cc2)C[C@@H](c2ccc(F)cc2)C1 | i | i | 16.8% | -23.2 | 25.7%
O=C1N(c2ccccc2)C[C@@H]2C[C@@H](c3cc4ccccc4o3)N3CCC[C@@]123 | ? | ? | 0.581µM* | -103.0* | ?
CCC1=Nc2cc(C(=O)NCCN3CCOCC3)ccc2Sc2ccc(C)cc21 | i | i | -9.6% | 9.5 | -3.1%
COc1cccc(CNC(=O)CSc2nc(=O)n(Cc3ccncc3)c3c2CCC3)c1 | i | ? | 2.0% | -4.8 | 8.8%
COc1cc(CN2C(=S)NC(C)(C)CC2(C)O)cc(OC)c1 (stereo not drawn) | i | i | 14.0% | 12.9 | -0.1%
